From PubChem
The list is not random: actives were taken first. Their share in the collection is about 3.2%.
Mtb FBA inh: inhibits M. tuberculosis FBA enzyme | purified M. tuberculosis FBA, fluorescence read-out | inhibition, % at 1 µM | 360,000 compounds, 2.3% hits | AID 588726 | P9WQA3; in the data active means inhibition above about 27%;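 further: 0% = vehicle and 100% = reference inhibitor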
Rv3671c inh: inhibits the M. tuberculosis serine protease Rv3671c | P9WHR9 | inhibition, % at 5.96 µM | 320,000 compounds, 0.048% hits | AID 2606; in the data active means inhibition above about 38%;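 further: extracellular domain of Rv3671c used as enzyme; 0% = enzyme with DMSO and 100% = no enzyme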
UGM FP inh: blocks M. tuberculosis UGM enzyme. P9WIQ1. purified UGM, fluorescence polarization probe displacement. inhibition, % at 10 µM. 320,000 compounds, 0.06% hits. AID 504406; in the data active means inhibition above about 10%, passing the limit was not always enough
Target sequence (P9WIQ1 whole entry, looked up): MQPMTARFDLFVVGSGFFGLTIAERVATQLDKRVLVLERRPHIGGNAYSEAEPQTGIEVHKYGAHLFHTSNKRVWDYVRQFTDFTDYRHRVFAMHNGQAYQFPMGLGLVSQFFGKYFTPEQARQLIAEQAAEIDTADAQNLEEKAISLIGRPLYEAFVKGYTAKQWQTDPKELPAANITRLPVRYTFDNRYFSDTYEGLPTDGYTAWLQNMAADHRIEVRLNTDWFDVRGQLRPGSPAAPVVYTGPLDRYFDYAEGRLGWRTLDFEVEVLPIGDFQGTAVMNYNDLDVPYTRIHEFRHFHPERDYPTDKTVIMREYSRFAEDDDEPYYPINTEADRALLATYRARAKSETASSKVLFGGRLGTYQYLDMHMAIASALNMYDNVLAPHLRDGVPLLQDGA
SSB-PriA inh: blocks PriA binding to SSB C-terminal tail | AlphaScreen SSBct-PriA binding, biotinylated peptide | inhibition, % at 33 µM | AID 1272365 | 430,000 compounds, 0.6% hits; in the data active means inhibition mostly above about 37%, no sharp cut-off; inactive means mostly below about 20%;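 further: plate controls were negative control peptide for no effect and reference peptide for full effect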
GDH-TPI counter: counter-screen for M. tuberculosis FBA inhibitors: GDH-TPI coupled enzymes. 360,000 compounds, 1.2% hits. inhibition, % at 4.8 µM. GDH-TPI coupled enzyme counterscreen, NADH absorbance. AID 588335; in the data active means inhibition above about 30%;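 further: 0% = DMSO wells and 100% = wells lacking the enzyme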
Mtb betalactam: beta-lactam sensitization of Mtb H37Rv; M. tuberculosis H37Rv growth with meropenem, percent inhibition; inhibition, % at 25 µM; 330,000 compounds, 0.27% hits; AID 434955; call rule not given here;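 further: growth measured after seven days incubation then overnight dye step; 0% = bacteria only wells and 100% = bacteria with antibiotic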
An asterisk follows results filed as active; ! = a repeat was not active.

Results for CCOC(=O)/C(C#N)=C/c1c(N2CCN(C)CC2)nc2ccccn2c1=O ?
Mtb FBA inh: -5; Rv3671c inh: -6; UGM FP inh: -4; SSB-PriA inh: -6; GDH-TPI counter: 15; Mtb betalactam: -7

What do the screens show for `Nc1ccc(-c2nc3cc(N)ccc3s2)cc1`?
Mtb FBA inh: 18; Rv3671c inh: 5; UGM FP inh: 1; SSB-PriA inh: -5; GDH-TPI counter: 15; Mtb betalactam: -5

What do the screens show for `CCN(CC)c1ccc(N)cc1`?
Mtb FBA inh: -2; Rv3671c inh: 0; UGM FP inh: -1; SSB-PriA inh: 65*; GDH-TPI counter: 2; Mtb betalactam: 100

What do the screens show for `Cn1c(C(C#N)C(=O)Cc2cccc3ccccc23)nc2ccccc21` (centres undefined)?
Mtb FBA inh: 0; Rv3671c inh: 3; UGM FP inh: 0; SSB-PriA inh: 6; GDH-TPI counter: 7; Mtb betalactam: 17

How did N#CC1=C(N)n2c(s/c(=C\c3ccco3)c2=O)=C(C#N)C1c1ccco1 (centres undefined) do in these assays?
Mtb FBA inh: -1; Rv3671c inh: 8; UGM FP inh: 3; GDH-TPI counter: 33*; Mtb betalactam: -8

Results for C/C(=N\Nc1ccccc1[N+](=O)[O-])c1ccc([N+](=O)[O-])cc1 ?
SSB-PriA inh: inactive

What do the screens show for `Cc1ccc(S(=O)(=O)Oc2cccc3ccc(C)nc23)c(C)c1`?
SSB-PriA inh: -7

What do the screens show for `O=C(CSC1=NS(=O)(=O)c2cc(Cl)ccc2N1)N1CCOCC1`?
SSB-PriA inh: -9

How did COCc1cc(C)c(C#N)c(=S)[nH]1 do in these assays?
Mtb FBA inh: 3; Rv3671c inh: -5; UGM FP inh: 1; SSB-PriA inh: -2; GDH-TPI counter: 6; Mtb betalactam: 8

How did Cc1ccc(S(=O)(=O)c2cn(CC(=O)Nc3cccc(C)n3)c3ccccc23)cc1 do in these assays?
SSB-PriA inh: -5

Results for CNc1ncc(C(=O)c2ccc(Cl)cc2)s1 ?
Mtb FBA inh: -2; Rv3671c inh: -3; UGM FP inh: 1; SSB-PriA inh: -4; GDH-TPI counter: 47*; Mtb betalactam: 8

What do the screens show for `CCCC(NC(=O)COc1cc2c(c3oc(=O)cc(C)c13)CCC(C)(C)O2)C(=O)O` (centres undefined)?
Mtb FBA inh: 128*; Rv3671c inh: 2; UGM FP inh: 3; SSB-PriA inh: 4; GDH-TPI counter: 8; Mtb betalactam: -8

What do the screens show for `CC12OC1C1(O)CCCC1=CC2=O` (centres undefined)?
Rv3671c inh: 1; UGM FP inh: -1; Mtb betalactam: -4

How did CS(=O)(=O)c1ccc(-c2cccc(NS(=O)(=O)c3ccccc3F)c2)nn1 do in these assays?
SSB-PriA inh: 0

Results for O=C(Cn1nc(-c2cccc(Br)c2)sc1=Nc1ccccc1)c1ccc(Cl)cc1 ?
SSB-PriA inh: -11

What do the screens show for `Cc1nn(-c2ccccc2)c(C)c1C=NNC(=O)c1cc(-c2ccccc2)n[nH]1`?
SSB-PriA inh: 4

How did O=C(N/N=C/c1c(Cl)nc2ccccn2c1=O)c1cccnc1 do in these assays?
Mtb FBA inh: 17; Rv3671c inh: -3; UGM FP inh: -1; SSB-PriA inh: inactive; GDH-TPI counter: 31*; Mtb betalactam: -3

What do the screens show for `Cn1c(C(C#N)C(=O)c2ccco2)nc2ccccc21` (centres undefined)?
Mtb FBA inh: 4; Rv3671c inh: -2; UGM FP inh: -1; SSB-PriA inh: -7; GDH-TPI counter: 33*; Mtb betalactam: 94

What do the screens show for `CN1CCN(NC(=O)CSc2cccc3cccnc23)CC1`?
SSB-PriA inh: 91*

How did Cc1ccn2c(NC3CCCC3)c(-c3ccncc3)nc2c1 do in these assays?
Mtb FBA inh: 1; Rv3671c inh: 8; UGM FP inh: 1; SSB-PriA inh: -15; GDH-TPI counter: 22; Mtb betalactam: -8

How did O=C(NCCCN1CCN(c2ccccc2)CC1)c1ccc(F)cc1F do in these assays?
SSB-PriA inh: 3

Results for CCOC(CNC(=O)c1ccc(N2CCc3ccccc32)c([N+](=O)[O-])c1)OCC ?
Mtb FBA inh: -6; Rv3671c inh: 9; UGM FP inh: 2; SSB-PriA inh: 63*; GDH-TPI counter: 11; Mtb betalactam: -2

How did O=C1N=C(N2CCCC2)S/C1=C\c1ccccc1 do in these assays?
Mtb FBA inh: -4; Rv3671c inh: -3; UGM FP inh: 5; SSB-PriA inh: -4; GDH-TPI counter: 54*; Mtb betalactam: -4

What do the screens show for `CN1CCN(c2ccccc2NC(=O)c2cc3c(s2)-c2ccccc2OC3)CC1`?
Mtb FBA inh: 4; Rv3671c inh: -2; UGM FP inh: 0; SSB-PriA inh: -6; GDH-TPI counter: 5; Mtb betalactam: 94

How did CCOc1cc(/C=N/NC(=O)c2ccccc2OCc2ccc(F)cc2)ccc1O do in these assays?
Mtb FBA inh: 6; Rv3671c inh: 1; UGM FP inh: -3; GDH-TPI counter: 41*; Mtb betalactam: -5

Results for COc1ccc(CSCC(=O)NN=Cc2ccccc2OCc2ccccc2)cc1 ?
SSB-PriA inh: 1

Results for N#Cc1ccccc1NC(=O)CSc1nccn1-c1ccc(C(=O)NCc2ccccc2F)cc1 ?
SSB-PriA inh: 35*

Results for CCOC(=O)c1[nH]c2ccc(OC)cc2c1NC(=O)CCN1CCC(C)CC1 ?
Rv3671c inh: -3; UGM FP inh: -3; SSB-PriA inh: -7; Mtb betalactam: -16

What do the screens show for `COc1cc(C(=O)N/N=C/c2cc([N+](=O)[O-])cs2)cc(OC)c1OC`?
Mtb FBA inh: -4; Rv3671c inh: 12; UGM FP inh: 0; GDH-TPI counter: 36*; Mtb betalactam: 100

How did Cc1cc(=O)oc2c(CN3CCN(CCO)CC3)c(O)ccc12 do in these assays?
Mtb FBA inh: active; Rv3671c inh: -8; UGM FP inh: 1; SSB-PriA inh: 10; GDH-TPI counter: 11; Mtb betalactam: 2

How did Cc1cccn2c(=O)c3cc(C(=O)NCC4CCCO4)c(=N)n(C4CCCCC4)c3nc12 (centres undefined) do in these assays?
Mtb FBA inh: active; Rv3671c inh: -7; UGM FP inh: 5; SSB-PriA inh: -1; GDH-TPI counter: 7; Mtb betalactam: 7

Results for COc1ccc2c(c1)CCC2=NOC(=O)c1ccccc1C ?
SSB-PriA inh: -4

Results for COc1ccc(Cc2nnc(N/N=C/c3ccc(N(C)C)cc3)[nH]c2=O)cc1OC ?
Mtb FBA inh: -2; Rv3671c inh: 5; UGM FP inh: -1; GDH-TPI counter: 78*; Mtb betalactam: -2

How did COc1ccc(CCn2c(=N)c(S(=O)(=O)c3ccc(Cl)cc3)cc3c(=O)n4ccccc4nc32)cc1 do in these assays?
Mtb FBA inh: 0; Rv3671c inh: 6; UGM FP inh: 4; SSB-PriA inh: 6; GDH-TPI counter: 2; Mtb betalactam: 9

What do the screens show for `Cc1ccc(OCCNc2cc(N3CCN(CCO)CC3)ccc2[N+](=O)[O-])cc1C`?
Mtb FBA inh: -8; Rv3671c inh: -8; UGM FP inh: -1; SSB-PriA inh: 55*; GDH-TPI counter: 5; Mtb betalactam: 57

Results for CNc1cc(-c2ccc(OC)c(OC)c2)ncn1 ?
Mtb FBA inh: 24; GDH-TPI counter: 13

How did O=C(c1cccnc1)N1CCN(c2ccc(Cl)cc2)CC1 do in these assays?
Mtb FBA inh: 3; Rv3671c inh: 10; UGM FP inh: -2; SSB-PriA inh: -4; GDH-TPI counter: 32*; Mtb betalactam: 11

How did CC(C)(C)c1ccc(S(=O)(=O)NCC2CCN(Cc3ccco3)CC2)cc1 do in these assays?
SSB-PriA inh: -4

Results for Cc1nn(Cc2ccccc2)c(C)c1/C=N/NC(=O)c1ccccc1O ?
Mtb FBA inh: -1; Rv3671c inh: 0; UGM FP inh: 0; SSB-PriA inh: inactive; GDH-TPI counter: 36*; Mtb betalactam: 11

How did CNc1ncc(C(=O)c2ccc(Cl)c(Cl)c2)s1 do in these assays?
Mtb FBA inh: -1; Rv3671c inh: -3; UGM FP inh: 0; SSB-PriA inh: 6; GDH-TPI counter: 34*; Mtb betalactam: 13
